Bioassay records: PubChem, National Center for Advancing Translational Sciences (NCATS)
DT40 TDP1 no CPT: qHTS for Inhibitors of human tyrosyl-DNA phosphodiesterase 1 (TDP1): qHTS in cells in absence of CPT; DT40 Tdp1-/- hTDP1 cells, no CPT, ATP luminescence, 48 h; Potency, µM (titrated, usually from 46.2 µM), without a hit: at the highest dose activity change, negative = growth inhibition, most hits filed as inhibitors; 420,000 tested, 15% active; AID 686978, 2013; also: potency is read from the fitted curve at half-maximal effect; nearly all actives have a fitted effect of over 55% in size
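No-CPT arm: Tdp1-/-;hTDP1 DT40 cells (400/well) plus compounds, incubated ≥48 hr at 37 °C. Readout CellTiter-Glo luminescence.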
TDP1 block: TDP1 (human) enzyme inhibition. Potency, µM (series often up to 130 µM), for inactives: at the top dose activity change, negative = inhibition, hits mostly inhibitors. 350,000 tested, 0.28% active. recombinant TDP1, AlphaScreen DNA substrate cleavage; also: potency is read from the fitted curve at half-maximal effect; nearly all actives have a fitted effect of over 40% in size
Target sequence (Q9NUW8 whole entry, looked up): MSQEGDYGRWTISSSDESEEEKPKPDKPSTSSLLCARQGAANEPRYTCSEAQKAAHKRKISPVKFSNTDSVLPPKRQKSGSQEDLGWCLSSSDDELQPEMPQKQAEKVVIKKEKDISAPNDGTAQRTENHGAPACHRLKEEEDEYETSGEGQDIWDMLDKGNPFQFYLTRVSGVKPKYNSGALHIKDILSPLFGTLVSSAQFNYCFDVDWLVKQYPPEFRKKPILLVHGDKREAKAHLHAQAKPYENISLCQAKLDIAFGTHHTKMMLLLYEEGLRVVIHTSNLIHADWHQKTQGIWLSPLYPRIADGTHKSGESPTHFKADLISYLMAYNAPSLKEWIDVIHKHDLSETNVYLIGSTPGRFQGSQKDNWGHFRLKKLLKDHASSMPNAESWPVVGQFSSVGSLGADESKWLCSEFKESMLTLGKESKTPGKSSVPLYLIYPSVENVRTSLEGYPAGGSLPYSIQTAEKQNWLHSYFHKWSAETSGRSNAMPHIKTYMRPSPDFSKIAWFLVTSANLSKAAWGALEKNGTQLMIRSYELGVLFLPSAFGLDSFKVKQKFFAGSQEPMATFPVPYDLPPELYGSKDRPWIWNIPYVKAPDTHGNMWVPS
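Signal: AlphaScreen proximity between streptavidin donor and anti-FITC acceptor beads on intact substrate. Reaction: Tdp1 1 nM, substrate 15 nM final, 5 min RT after 15 min compound preincubation.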
Six1-Eya2 blk: Six1/Eya2 interaction inhibition. AlphaScreen GST-Six1/His-Eya2 binding, biochemical; hits give low values. AID 651725. 360,000 tested, 0.56% active. Q15475+O00167. activity change, % (test concentration not listed); in the data active = activity change below about -65%; inconclusive = mostly about -30% to -63%
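AlphaScreen with GST-Six1 and His-Eya2 (5X mix: 250 nM and 500 nM), glutathione donor and nickel acceptor beads; buffer 50 mM Tris pH 8.0, 300 mM NaCl, 1 mM TCEP; 1 h at 37 C in the dark.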
TDP1 cell CPT: growth inhibition of DT40 Tdp1-/-;hTDP1 cells with camptothecin (screen for TDP1 inhibitors); Potency, µM (doses to about 46.2 µM), for the others: top-dose activity change, negative = growth inhibition, usual class: inhibitors; 420,000 tested, 12% active; chicken DT40 Tdp1-/-;hTDP1 cells + 20 nM CPT, ATP luminescence, 48 h; AID 686979; also: potency is read from the fitted curve at half-maximal effect; nearly all actives have a fitted effect of over 55% in size
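Chicken DT40 Tdp1-/- cells stably complemented with human TDP1 were seeded at 400 cells/well in medium containing 20 nM camptothecin, exposed to pin-transferred compounds, and grown at 37 °C for at least 48 hr. Viability was read as ATP luminescence.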
IL-1B inflam inh: inhibitors of inflammasome signaling (IL-1 beta secretion). THP-1 LPS/ATP IL-1B secretion, AlphaLISA, 16 h; hits give low values. activity change, % at 57.5 µM. 360,000 tested, 4.7% active. AID 743279; in the data active = activity change below about -50%; inconclusive = mostly about -30% to -49%
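Secreted IL-1B measured by AlphaLISA bead assay after 16 h compound exposure of THP-1 cells; compounds (final up to 57.5 uM) added 1 h before LPS (250 ng/mL) and ATP (1.25 mM) stimulation; lower signal means less secretion.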
CtBP-E1A inh: CtBP/E1A binding inhibition; AlphaScreen GST-E1A/His-CtBP binding, 1536-well; hits give low values; activity change, % (concentration not given with the values); 340,000 tested, 0.49% active; in the data active = activity change below about -65%; inconclusive = mostly about -30% to -63%
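GST-E1A and His-tagged CtBP (125 nM each as 5X stock) were preincubated with pin-transferred compound for 2 h at 37 °C in the dark, then glutathione donor and nickel acceptor beads were added for 1 h before AlphaScreen reading.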
The depositor's hits bear a star; [ ] = dose if it differs, or a comment. Shown are actives, neighbours in structure and some others; about 18% of the full set was active somewhere. Unless noted, calls follow the shape of the dose curve; as a rule, active = well fitted curve in the direction sought with a large enough effect; inconclusive = small, poorly fitted or top-dose-only effect, or another doubt; inactive = no such curve, though single readings can be large; an effect the other way counts as inactive or inconclusive. % is scaled to controls: 0 for no effect and ±100 for the full control effect.

How did CCSc1nnc(NC(=O)c2cc(-c3ccccc3O)n[nH]2)s1 do in these assays?
DT40 TDP1 no CPT: 1%; TDP1 block: 5%; Six1-Eya2 blk: -6; TDP1 cell CPT: inconclusive; IL-1B inflam inh: 4; CtBP-E1A inh: -4

How did CC(=O)Nc1cncc(-c2cccc(N(C)C)c2)n1 do in these assays?
DT40 TDP1 no CPT: 0%; Six1-Eya2 blk: -5; TDP1 cell CPT: -10%; IL-1B inflam inh: 11; CtBP-E1A inh: -9

What do the screens show for `CC(C)CCn1c(SCc2ccc(F)cc2Cl)nc2ccsc2c1=O`?
DT40 TDP1 no CPT: -6%; TDP1 block: 0%; TDP1 cell CPT: 5%

What do the screens show for `COc1cc(Cl)ccc1OCc1cc(C(=O)NCC(C)(C)N2CCOCC2)no1`?
DT40 TDP1 no CPT: -10%; Six1-Eya2 blk: 3; TDP1 cell CPT: -25%; IL-1B inflam inh: 4; CtBP-E1A inh: -1

Results for O=C(N/N=C/c1cccc(OC(=O)c2cccc(Br)c2)c1)c1cccnc1 ?
DT40 TDP1 no CPT: -3%; TDP1 block: -10%; Six1-Eya2 blk: -7; TDP1 cell CPT: 1%; IL-1B inflam inh: -8; CtBP-E1A inh: 1

What do the screens show for `CCOC(=O)c1c(NC(=O)CC2SC(N)=NC2=O)sc2c1CCC(C)C2` (centres undefined)?
DT40 TDP1 no CPT: -20%; TDP1 block: 3%; Six1-Eya2 blk: -7; TDP1 cell CPT: 5%; IL-1B inflam inh: -52*; CtBP-E1A inh: 3

Results for Cc1[nH]c2ccccc2c1SCCNC(=O)c1ccccc1F ?
DT40 TDP1 no CPT: inconclusive; TDP1 block: 9%; TDP1 cell CPT: inconclusive

What do the screens show for `COc1cc(-c2cc(NC=O)c3ncc(-c4ccc(C(C)=O)cc4)n3c2)ccc1O`?
DT40 TDP1 no CPT: 8.2µM*; Six1-Eya2 blk: 1; TDP1 cell CPT: 9.2µM*; IL-1B inflam inh: 14; CtBP-E1A inh: -25

What do the screens show for `CCN(CC)CCCNC(=O)c1oc2ccc(S(=O)(=O)N3CC(C)CC(C)C3)cc2c1C` (centres undefined)?
DT40 TDP1 no CPT: 18µM*; TDP1 block: 7%; Six1-Eya2 blk: -8; TDP1 cell CPT: inconclusive; IL-1B inflam inh: -52*; CtBP-E1A inh: -3

Results for CC(C)Oc1ccc(N2CC(C(=O)NC3=NCCS3)CC2=O)cc1 (centres undefined) ?
DT40 TDP1 no CPT: -3%; TDP1 block: -3%; Six1-Eya2 blk: -2; TDP1 cell CPT: -5%; IL-1B inflam inh: 2; CtBP-E1A inh: -6

Results for O=C(N/N=C/c1cccs1)c1cc(-c2ccc3ccccc3c2)n[nH]1 ?
DT40 TDP1 no CPT: 21µM*; TDP1 block: 3%; Six1-Eya2 blk: -5; TDP1 cell CPT: inconclusive; IL-1B inflam inh: inconclusive; CtBP-E1A inh: -3

How did Cc1cc(NS(=O)(=O)c2ccc(NC(=O)/C=C/c3ccccc3)cc2)nc(C)n1 do in these assays?
DT40 TDP1 no CPT: 0%; TDP1 block: 2%; Six1-Eya2 blk: -9; TDP1 cell CPT: 11%; IL-1B inflam inh: 35; CtBP-E1A inh: -4

What do the screens show for `CCOc1ccc(C(=O)Nc2cc(C)ccn2)cc1`?
DT40 TDP1 no CPT: 23µM*; TDP1 block: 3%; Six1-Eya2 blk: 5; TDP1 cell CPT: 7.3µM*; IL-1B inflam inh: -9; CtBP-E1A inh: 1

What do the screens show for `COc1ccc(CCNC(=O)Cc2c(C)c3cc4c(C(C)(C)C)coc4c(C)c3oc2=O)cc1OC`?
DT40 TDP1 no CPT: 8.2µM*; TDP1 block: 2%; TDP1 cell CPT: 6.5µM*

How did CN(Cc1ccccc1Cl)C(=O)CNC(=O)C12CC3CC(CC(C3)C1)C2 do in these assays?
DT40 TDP1 no CPT: inconclusive; TDP1 block: 0%; Six1-Eya2 blk: 7; TDP1 cell CPT: 21µM*; IL-1B inflam inh: 4; CtBP-E1A inh: -4
